# Data: PubChem BioAssay (NCI)
# Compounds without any hit were thinned out: in the full panel of roughly 79,000, 15% have a hit. Unmarked numbers belong to inactive results. The source made the active and inactive calls. Rule as the data show it: active = growth inhibition above about 70%; inactive = the rest.
# Assays:
# [1] = NCI Yeast Anticancer Drug Screen. Data for the rad52 strain (AID 147);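 also: 0% = growth of vehicle-treated control cultures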; details: S. cerevisiae rad52 mutant growth inhibition, stronger effect = higher value
# Summary of the method: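 Growth of repair-deficient yeast cells was compared between compound-treated and vehicle-treated cultures to give percent inhibition.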
# [2] = NCI Yeast Anticancer Drug Screen. Data for the wt1 strain (AID 149);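 also: 0% = growth of vehicle-treated wt1 cultures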; details: S. cerevisiae wt1 strain (SPY 50644) growth inhibition, stronger effect = higher value
# Summary of the method: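 Using yeast strain wt1, compound-induced growth inhibition was determined against vehicle-treated cultures.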
# [3] = NCI Yeast Anticancer Drug Screen. Data for the rad50EPP+ strain (AID 151);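 also: 0% = growth of vehicle-treated control cultures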; details: S. cerevisiae rad50 mutant strain, stronger effect = higher value
# Summary of the method: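 Measured: growth inhibition of rad50EPP+ yeast. Reference: vehicle-treated controls. Screen uses strains with defined genetic alterations in DNA damage repair or cell cycle control.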
# [4] = NCI Yeast Anticancer Drug Screen. Data for the mgt1 strain (AID 153); details: S. cerevisiae mgt1 mutant growth inhibition, stronger effect = higher value
# Summary of the method: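 Compounds were applied to mgt1 mutant yeast, and growth was then compared against vehicle-treated control cultures to give percent inhibition.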
# [5] = NCI Yeast Anticancer Drug Screen. Data for the rad50 strain (AID 155);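 also: 0% = growth of vehicle-only cultures of the same strain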; details: S. cerevisiae rad50 strain growth inhibition, stronger effect = higher value
# Summary of the method: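 Relative growth inhibition (compound vs vehicle) was measured in yeast with a defined repair-gene alteration.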
# [6] = NCI Yeast Anticancer Drug Screen. Data for the mec2-1 strain (AID 157); details: S. cerevisiae mec2-1 strain, stronger effect = higher value
# Summary of the method: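 Compounds were applied to mec2-1 yeast cells. Their growth was then compared with that of vehicle-treated cultures to give growth inhibition.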
# [7] = NCI Yeast Anticancer Drug Screen. Data for the rad14 strain (AID 159);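 also: 0% = growth of vehicle-treated control cultures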; details: S. cerevisiae rad14 strain growth inhibition, stronger effect = higher value
# Summary of the method: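 Screen for anticancer potential: a yeast strain altered in DNA damage repair is grown with compound, and reduced growth is quantified against vehicle controls.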
# [8] = NCI Yeast Anticancer Drug Screen. Data for the sgs1 mgt1 strain (AID 161);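 also: 0% = growth of cultures given vehicle only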; details: S. cerevisiae sgs1 mgt1 strain, stronger effect = higher value
# Summary of the method: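 Compounds are added to genetically altered yeast, and growth is compared with cultures given vehicle alone to give percent inhibition.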
# [9] = NCI Yeast Anticancer Drug Screen. Data for the CLN2oe strain (AID 163);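 also: 0% = growth of vehicle-only control cultures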; details: S. cerevisiae CLN2oe strain, stronger effect = higher value
# Summary of the method: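 Cells of an engineered yeast line with disturbed cell-cycle regulation are treated with compound. Inhibition of growth is then calculated relative to the vehicle-treated reference.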
# [10] = NCI Yeast Anticancer Drug Screen. Data for the cln2 rad14 strain (AID 165);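 also: 0% = growth equal to vehicle treated cultures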; details: S. cerevisiae cln2 rad14 strain, stronger effect = higher value
# Summary of the method: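 Strain: cln2 rad14 yeast, altered in cell cycle control and DNA damage repair. Read-out: growth inhibition vs vehicle.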
# [11] = NCI Yeast Anticancer Drug Screen. Data for the bub3 strain (AID 167); details: S. cerevisiae bub3 mutant strain, stronger effect = higher value
# Summary of the method: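 Screening used yeast with an engineered genetic alteration affecting cell cycle control. Compound-exposed cultures were compared with vehicle cultures, and reduced growth was taken as inhibition.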
# [12] = NCI Yeast Anticancer Drug Screen. Data for the wt2 strain (AID 169);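 also: 0% = growth of vehicle-treated yeast cultures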; details: S. cerevisiae wt2 strain growth inhibition, stronger effect = higher value
# Summary of the method: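 Growth of compound-treated yeast is measured and expressed as inhibition relative to vehicle-only controls.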
# [13] = NCI Yeast Anticancer Drug Screen. Data for the mlh1 strain (AID 171);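 also: 0% = growth of vehicle-treated control cultures of the same strain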; details: S. cerevisiae mlh1 strain growth inhibition, stronger effect = higher value
# Summary of the method: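 Test agents were incubated with yeast bearing a defined DNA damage repair or cell cycle control alteration; values are growth inhibition normalised to vehicle-treated cultures.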
# [14] = NCI Yeast Anticancer Drug Screen. Data for the sgs1 strain (AID 173);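 also: 0% = growth of vehicle-only control cultures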; details: S. cerevisiae sgs1 mutant, stronger effect = higher value
# Summary of the method: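 Strain with an altered DNA repair or cell cycle pathway exposed to compound. Growth then measured. Value = inhibition versus vehicle control.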
# [15] = NCI Yeast Anticancer Drug Screen. Data for the mlh1 rad18 strain (AID 175); details: S. cerevisiae mlh1 rad18 strain growth inhibition, stronger effect = higher value
# Summary of the method: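 A repair-deficient yeast strain is exposed to test compound, and growth is scored relative to vehicle-treated controls.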
# [16] = NCI Yeast Anticancer Drug Screen. Data for the rad18 strain (AID 177); details: S. cerevisiae rad18 mutant growth inhibition, stronger effect = higher value
# Summary of the method: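 DNA-repair-defective yeast; compound treatment; growth inhibition scored against vehicle.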
# [17] = at 5.0 µM (retest, dose inferred, filed as 0.5)
# [18] = at 50.0 µM (retest, dose inferred, filed as 5.0)
smiles,measurement,setting,value
CC(=O)O/C(=C1\C[C@H]2[C@@H]3CC=C4C[C@@H](OC(C)=O)CC[C@]4(C)[C@H]3CC[C@]2(C)C1=O)C(F)(F)F,growth inhibition,[1]; at 1.2 µM,-2%
same,growth inhibition,[1]; at 3.7 µM,-1%
same,growth inhibition,[1]; at 11.0 µM,-5%
same,growth inhibition,[1]; at 33.0 µM,-3%
same,growth inhibition,[1]; at 100.0 µM,0%
same,growth inhibition,[2]; at 1.2 µM,-1%
same,growth inhibition,[2]; at 3.7 µM,1%
same,growth inhibition,[2]; at 11.0 µM,2%
same,growth inhibition,[2]; at 33.0 µM,0%
same,growth inhibition,[2]; at 100.0 µM,4%
same,growth inhibition,[3]; at 1.2 µM,1%
same,growth inhibition,[3]; at 3.7 µM,6%
same,growth inhibition,[3]; at 11.0 µM,5%
same,growth inhibition,[3]; at 33.0 µM,3%
same,growth inhibition,[3]; at 100.0 µM,1%
same,growth inhibition,[4]; at 1.2 µM,1%
same,growth inhibition,[4]; at 3.7 µM,0%
same,growth inhibition,[4]; at 11.0 µM,1%
same,growth inhibition,[4]; at 33.0 µM,1%
same,growth inhibition,[4]; at 100.0 µM,3%
same,growth inhibition,[5]; at 1.2 µM,3%
same,growth inhibition,[5]; at 3.7 µM,-1%
same,growth inhibition,[5]; [17],18%
same,growth inhibition,[5]; at 11.0 µM,7%
same,growth inhibition,[5]; at 33.0 µM,2%
same,growth inhibition,[5]; [18],18%
same,growth inhibition,[5]; at 50.0 µM,76.1% (active)
same,growth inhibition,[5]; at 100.0 µM,0%
same,growth inhibition,[6]; at 1.2 µM,2%
same,growth inhibition,[6]; at 3.7 µM,4%
same,growth inhibition,[6]; [17],19%
same,growth inhibition,[6]; at 11.0 µM,4%
same,growth inhibition,[6]; at 33.0 µM,5%
same,growth inhibition,[6]; [18],3%
same,growth inhibition,[6]; at 50.0 µM,80.5% (active)
same,growth inhibition,[6]; at 100.0 µM,14%
same,growth inhibition,[7]; at 1.2 µM,1%
same,growth inhibition,[7]; at 3.7 µM,-4%
same,growth inhibition,[7]; at 11.0 µM,0%
same,growth inhibition,[7]; at 33.0 µM,-7%
same,growth inhibition,[7]; at 100.0 µM,22%
same,growth inhibition,[8]; [17],2%
same,growth inhibition,[8]; [18],18%
same,growth inhibition,[8]; at 50.0 µM,77.8% (active)
same,growth inhibition,[9]; at 1.2 µM,-140%
same,growth inhibition,[9]; at 3.7 µM,4%
same,growth inhibition,[9]; at 11.0 µM,2%
same,growth inhibition,[9]; at 33.0 µM,1%
same,growth inhibition,[9]; at 100.0 µM,6%
same,growth inhibition,[10]; [17],37%
same,growth inhibition,[10]; [18],-1%
same,growth inhibition,[10]; at 50.0 µM,94% (active)
same,growth inhibition,[11]; at 1.2 µM,-1%
same,growth inhibition,[11]; at 3.7 µM,1%
same,growth inhibition,[11]; [17],-10%
same,growth inhibition,[11]; at 11.0 µM,10%
same,growth inhibition,[11]; at 33.0 µM,3%
same,growth inhibition,[11]; [18],13%
same,growth inhibition,[11]; at 50.0 µM,61.7%
same,growth inhibition,[11]; at 100.0 µM,6%
same,growth inhibition,[12]; at 1.2 µM,-1%
same,growth inhibition,[12]; at 3.7 µM,0%
same,growth inhibition,[12]; at 11.0 µM,-2%
same,growth inhibition,[12]; at 33.0 µM,-1%
same,growth inhibition,[12]; at 100.0 µM,2%
same,growth inhibition,[13]; at 1.2 µM,4%
same,growth inhibition,[13]; at 3.7 µM,4%
same,growth inhibition,[13]; at 11.0 µM,3%
same,growth inhibition,[13]; at 33.0 µM,-20%
same,growth inhibition,[13]; at 100.0 µM,11%
same,growth inhibition,[14]; at 1.2 µM,2%
same,growth inhibition,[14]; at 3.7 µM,3%
same,growth inhibition,[14]; at 11.0 µM,4%
same,growth inhibition,[14]; at 33.0 µM,3%
same,growth inhibition,[14]; at 100.0 µM,2%
same,growth inhibition,[15]; [17],9%
same,growth inhibition,[15]; [18],9%
same,growth inhibition,[15]; at 50.0 µM,63.5%
same,growth inhibition,[16]; at 1.2 µM,-4%
same,growth inhibition,[16]; at 3.7 µM,-3%
same,growth inhibition,[16]; at 11.0 µM,3%
same,growth inhibition,[16]; at 33.0 µM,-3%
same,growth inhibition,[16]; at 100.0 µM,-6%
